Source: PubChem BioAssay AID2685 (National Center for Advancing Translational Sciences (NCATS), 2010)
The whole screen tested about 320,000 compounds, of which about 2,100 (0.66%) were called active. Not shown: some 53% with an inconclusive outcome. The call rests on the fitted dose curve; in most records, active means well fitted inhibition curve with a large enough effect in the signal ratio, with a control signal flat (not every such curve was filed as active); inconclusive means small, poorly fitted or top-dose-only effect, or effect the other way, or a change in a side signal; inactive means flat fitted curve, though single readings scatter; the % refers to the signal ratio. The full list was thinned out, with actives kept by preference.

Assay: qHTS Assay for Lipid Storage Modulators in Drosophila S3 Cells;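 on cell number change: cells counted by Cell Tracker Red CMTPX staining in the red channel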; on lipid storage change, negative = inhibition: on the % scale 0 is the no-effect control and ±100 the full control effect
Details: BODIPY lipid droplet fluorescence, 18-24 h, cells fed with added oleic acid; cell number change: measured here: cell count max response; series mostly up to 46.1 µM; lipid storage change, negative = inhibition: at the top concentration
How it was run: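 Drosophila S3 cells got compounds at several concentrations plus oleic acid (400 uM solution). Laser-scanning cytometry with 488 nm excitation read lipid droplets at 500-530 nm and cells at 575-640 nm. Percent activity was relative to 20 uM Triacsin C.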
Potency means the concentration at half of the fitted maximal effect.

Row | Compound | lipid storage change, negative = inhibition | cell number change [%] | Potency | outcome
1 | O=C(COc1ccc(/C=N/NC(=O)c2ccccc2O)cc1)Nc1ccccc1 | 9.4% [at 9.22 µM] (inactive) | -17.8 | – | –
2 | O=C1ON=C(c2ccccc2)/C1=C/c1ccccc1 | – | -8.78 | – | inactive
3 | COc1ccccc1C(=O)C1CCCN(Cc2cccc3nccnc23)C1 (centres undefined) | -3.26% (inactive) | 15 | – | –
4 | Cc1ncc(CO)c(/C=N/NC(=O)c2ccccc2Br)c1O | -8.28% (inactive) | 0.48 | – | –
5 | CCS(=O)(=O)N1Cc2ccccc2CC1C(=O)Nc1ccc(NC(C)=O)cc1 (centres undefined) | – | – | – | inactive
6 | CCOC(=O)N1CCN(C(=O)C2CCN(c3nnc(-n4cccc4)s3)CC2)CC1 | -7.26% (inactive) | 29.4 | – | –
7 | CCSc1nc(=S)n(CC)c(C)c1C(C)=O | -7.91% (inactive) | 11 | – | –
8 | Cc1ccc(/C=C(\C#N)C(=O)NCc2ccco2)o1 | 4.22% (inactive) | – | – | –
9 | COc1ccc(S(=O)(=O)N2CCC(C(=O)NCCc3ccccc3)CC2)cc1 | 4.73% (inactive) | 20.5 | – | –
10 | COc1ccc(/C=C/C(=O)N2CCN(c3ccccc3)CC2)cc1S(=O)(=O)N1CCOCC1 | 21.1% (inactive) | – | – | –
11 | Cc1c(C(=O)NCCN(C)C)oc2ccc(S(=O)(=O)N3CCCC3)cc12 | – | 13.1 | 0.116 µM (active) | –
12 | COc1cc(C(=O)NCCOc2cc(C)cc(C)c2)cc(OC)c1OC | 0.714% (inactive) | 3 | – | –
13 | Cc1cc(NC(=O)c2cc([N+](=O)[O-])cc([N+](=O)[O-])c2)no1 | -20.4% (inactive) | 2.37 | – | –
14 | O=C(O)COc1ccc(/C=N/NC(=O)C(O)(c2ccccc2)c2ccccc2)cc1 | 8.46% (inactive) | 7.99 | – | –
15 | Cc1nc2sc3c(c2c(=O)o1)CCCC3 | – | 5.3 | 29.1 µM (active) | –
16 | CCC(=O)Nc1ccc(S(=O)(=O)Nc2ccc(Cl)nn2)cc1 | 1.32% (inactive) | -1.17 | – | –
17 | CC(C)(C)C(=O)COC(=O)c1cc(S(=O)(=O)N2CCCCC2)ccc1N1CCOCC1 | -21.4% [at 0.0737 µM] (inactive) | -8.75 | – | –
18 | COc1ccc(OCc2nnc(SCC(=O)NC3CC3)n2C)cc1 | 16.1% (inactive) | 16.2 | – | –
19 | CN1CCN(c2ccc(NC(=O)c3ccc(-c4cccc([N+](=O)[O-])c4)o3)cc2)CC1 | 17.2% (inactive) | 17.7 | – | –
20 | CC(C)c1ccc(C(O)P(=O)(OCc2ccccc2)c2ccc(N(C)C)cc2)cc1 (centres undefined) | -15.1% (inactive) | 1.68 | – | –
21 | COc1cc(C(=O)N2CCN(C3CCCCC3)CC2)cc(OC)c1OC | – | 26.9 | – | inactive
22 | COc1cccc(NC(=O)Cn2nnc(C(=O)Nc3ccccc3)c2N)c1 | 6.84% (inactive) | -18.5 | – | –
23 | COc1ccccc1C1(CC(=O)O)CCOC(C(C)C)C1 (centres undefined) | – | -4.59 | – | inactive
24 | CCc1cccc2c(C(=O)COC(=O)c3cccc(S(=O)(=O)N(C)C4CCCCC4)c3)c[nH]c12 | -20% (inactive) | 6.53 | – | –

Row | Compound | lipid storage change, negative = inhibition | cell number change [%] | Potency | outcome
25 | CC(C)C(NC(=O)C12CC3CC(CC(C3)C1)C2)C(=O)N/N=C/C1=C(N2CCOCC2)C(=C\c2cccc([N+](=O)[O-])c2)/CC1 (centres undefined) | – | 9.26 | – | inactive
26 | COc1ccc(NC(=O)CC(NCCc2ccccc2)C(=O)O)c(OC)c1 (centres undefined) | -5.38% (inactive) | 2.02 | – | –
27 | CC(Sc1nccn1C)C(=O)c1ccc(Br)cc1 (centres undefined) | – | 8.97 | 18.4 µM (active) | –
28 | COc1ccccc1CCNC(=O)c1cc(-c2ccncc2)nc2ccc(Br)cc12 | -8.45% (inactive) | -14.5 | – | –
29 | CCN=C1S/C(=C/c2ccc(-c3ccc(F)cc3)o2)C(=O)N1CC | – | 4.49 | 18.4 µM (active) | –
30 | CCOC(=O)c1ccc(NC(=O)Cn2nnc(-c3ccc(F)cc3)n2)cc1 | -18.5% (inactive) | -3.44 | – | –
31 | Nc1oc2ccccc2c(=O)c1-c1ccc2c(c1)OCO2 | 6.55% (inactive) | 5.77 | – | –
32 | CCOC(=O)c1csc(NC(=O)c2cccs2)n1 | – | -11.6 | 20.6 µM (active) | –
33 | C(=N\n1cnnc1)/c1ccc2c(c1)OCO2 | 3.76% [at 9.22 µM] (inactive) | 14.5 | – | –
34 | Cc1cc(F)c(F)c(C(=O)N2C(C)CCCC2C)c1Cl (centres undefined) | -11.4% (inactive) | 0.056 | – | –
35 | COc1ccc(/C=C2\SC(=S)N(N3CCOCC3)C2=O)c(OC)c1 | – | 7.5 | – | inactive
36 | CCOc1ccc(S(=O)(=O)N2CCCC(C(=O)N3CCOCC3)C2)cc1C (centres undefined) | – | -23.5 | 2.31 µM (active) | –
37 | COCCn1nnnc1C(c1ccccc1OC)N1CCN(c2ccccc2)CC1 (centres undefined) | 19% (inactive) | 8.57 | – | –
38 | O=C(COC(=O)c1cccs1)Nc1ccccc1Cl | – | 2.94 | 16.4 µM (active) | –
39 | CCCC(=O)OCC(=O)c1[nH]c(C)c(C(C)=O)c1C | 4.32% (inactive) | 5.74 | – | –
40 | Oc1ccccc1-c1nc(NCc2ccccc2)c2ccccc2n1 | -0.207% (inactive) | 2.04 | – | –
41 | O=C1c2ccccc2NC(c2cccc([N+](=O)[O-])c2)N1O (centres undefined) | -0.341% (inactive) | 5.94 | – | –
42 | O=C(NC(Cc1ccccc1)C(=O)O)C1CCCCC1 (centres undefined) | -0.512% (inactive) | -3.98 | – | –
43 | CC(=O)Nc1ccc(NC2=CC(=O)c3ccccc3C2=O)cc1 | 6.65% (inactive) | 4.49 | – | –
44 | CSc1ccc(S(=O)(=O)NC2CCCCC2)cc1 | – | 26.8 | 23.1 µM (active) | –
45 | Cc1nn(Cc2ccccc2)c(C)c1NC(=O)CCCn1nc([N+](=O)[O-])c(Cl)c1C | -17.1% (inactive) | -5.3 | – | –
46 | Cc1cc(NC(=O)C(C)SCC(=O)OC(C)C(=O)Nc2ccccc2C)no1 (centres undefined) | 27.6% (inactive) | 31.1 | – | –
47 | CCOc1ccc(CN(C)C(=O)[C@H](Cc2ccccc2)NC(=O)OCc2ccccc2)cc1OC | – | 6.3 | 8.2 µM (active) | –
48 | CCc1ccc(NC(=O)c2cc(C)nn2-c2ccccc2)cc1 | 9.85% (inactive) | 2.41 | – | –

Row | Compound | lipid storage change, negative = inhibition | cell number change [%] | Potency | outcome
49 | Cc1ccc(-c2nc3ccccc3[nH]2)cn1 | -2.7% (inactive) | 10.6 | – | –
50 | O=C(Nc1ccc(NC(=O)c2ccc(Cl)c(S(=O)(=O)N3CCOCC3)c2)cc1)c1ccccc1 | – | – | – | inactive
51 | O=C(Nc1ccc(C2CCCCC2)cc1)C1CCN(c2ncccn2)CC1 | – | -8.69 | – | inactive
52 | CCOc1ccc(CCNC(=O)c2nnc(Cc3ccc(F)cc3)o2)cc1OCC | 5.14% (inactive) | -1.72 | – | –
53 | COc1ccc(/C=C2\SC(=S)N(CCC(=O)N3CCCCC3CCO)C2=O)cc1 (centres undefined) | – | -3.06 | 20.6 µM (active) | –
54 | CN(Cc1ccccc1)C(=O)COC(=O)c1ccc2ccccc2n1 | 8.38% (inactive) | 15.9 | – | –
55 | COc1ccccc1CNC(=O)c1ccc(C)s1 | 7.86% (inactive) | 2.24 | – | –
56 | COc1ccc(CNC(=O)CC2(CC(=O)O)CCCCC2)cc1 | -10.1% (inactive) | -16.2 | – | –
57 | CC(C)(C)Nc1c(-c2ccc(O)cc2)nc2ccc(Cl)cn12 | -6.34% (inactive) | 20.8 | – | –
58 | CC(OC(=O)c1nc(Cl)ccc1Cl)C(=O)Nc1ccccc1F (centres undefined) | 6.47% (inactive) | -13.3 | – | –
59 | Cc1ccc(N(CC(=O)NC2CCCCC2C)S(=O)(=O)c2c(C)nn(C)c2C)cc1 (centres undefined) | – | -1.91 | 25.9 µM (active) | –
60 | CCOc1ccc(N=NC2C(=O)N(C(N)=S)N=C2C)cc1 (centres undefined) | – | -27.4 | 2.31 µM (active) | –
61 | CCOc1ccc2oc(C(=O)OCC(=O)NC3CCCCC3)c(C)c2c1 | -2.63% (inactive) | -21.4 | – | –
62 | c1ccc(C(c2ccccc2)N2CCN(c3ccc4ccccc4n3)CC2)cc1 | -1.57% (inactive) | 9.37 | – | –
63 | COc1cccc(C2CCCN2Cc2nc(CC3CC3)no2)c1 (centres undefined) | 13.7% (inactive) | -10.7 | – | –
64 | CC(C)(C)NC(=O)CCc1nnc(Cc2c[nH]c3ccccc23)o1 | 21.4% (inactive) | -0.239 | – | –
65 | CCOc1cc2[nH]c(=O)n(CCc3ccc(OC)c(OC)c3)c(=O)c2cc1OCC | 10.7% (inactive) | 0.389 | – | –
66 | CCOC(=O)C(=CNc1ccc(C(F)(F)F)cc1)C(=O)OCC | – | 11.9 | – | inactive
67 | O=C(Oc1ccccc1)c1c(Cl)cccc1P(=O)(O)O | – | 3.12 | 3.66 µM (active) | –
68 | CCC(=O)Nc1ccc(NC(=O)CSc2nc3cc4c(cc3cc2C)CCC4)cc1 | -12.2% (inactive) | 0.207 | – | –
69 | O=C1NC(c2ccccc2Cl)Nc2ccccc21 (centres undefined) | -6.86% (inactive) | -2.9 | – | –
70 | COc1ccccc1CNC(=O)C(=O)NCCC1CCCCN1S(=O)(=O)c1ccc(C)cc1 (centres undefined) | 26.8% (inactive) | 18.8 | – | –
71 | CC(C)(C)NC(=O)/C=C/c1cccc(C(F)(F)F)c1 | 23.9% (inactive) | -3.06 | – | –
72 | Cc1cccc(N2CCN(C(=O)COc3ccc4c(c3)CCC4)CC2C)c1 (centres undefined) | – | -2.19 | 2.06 µM (active) | –

Row | Compound | lipid storage change, negative = inhibition | cell number change [%] | Potency | outcome
73 | COc1ccc2nc(NC(=S)NC(=O)c3ccco3)sc2c1 | 0.215% (inactive) | 10 | – | –
74 | CCCCNC(=O)C1CCN(Cc2ccc(OCc3ccccc3)cc2)CC1 | -3.1% (inactive) | -13 | – | –
75 | CCCCOc1ccc(C(O)(CCN2CCOCC2)c2ccccc2)cc1 (centres undefined) | -10.2% (inactive) | -14.2 | – | –
76 | CSc1ccc(-c2nc(CSCC(=O)NCCCN3CCOCC3)c(C)o2)cc1 | 3.48% (inactive) | -0.666 | – | –
77 | Cc1ccc2c(N)c(C(=O)N(c3ccccc3)c3ccccc3)sc2n1 | 0.972% (inactive) | 1.13 | – | –
78 | Cc1cc([N+](=O)[O-])ccc1NCc1ccccc1[N+](=O)[O-] | 13.6% (inactive) | 7.15 | – | –
79 | CN1CCN(C(=O)C(=O)c2cn(CC(=O)N3CCCC3)c3ccccc23)CC1 | -2.97% (inactive) | -8.67 | – | –
80 | O=c1c2ccccc2nc(SCc2nc3ccccc3s2)n1CCCO | 0.263% (inactive) | -14.5 | – | –
81 | N#CC(C(=O)Nc1ccccc1)=C1CCCCC1 | – | – | – | inactive
82 | CCOc1ccccc1/C=N/NC(=O)c1nnn(-c2nonc2N)c1CN1CCCC1 | – | 16 | 20.6 µM (active) | –
83 | Cc1cc(-n2c(C)cc(C(=O)COc3ccc4ccc(=O)oc4c3)c2C)no1 | -4.04% (inactive) | -3.86 | – | –
84 | CCOC(=O)COc1ccc(Br)cc1/C=C/c1[nH]c(=O)[nH]c(=O)c1[N+](=O)[O-] | 7.09% (inactive) | -18.1 | – | –
85 | Cc1ccccc1/C=C/c1cc[n+](C)cc1 | 5.44% (inactive) | – | – | –
86 | O=C(C1=C(O)C(=O)N(CCN2CCOCC2)C1c1ccc([N+](=O)[O-])cc1)c1cccs1 (centres undefined) | -23.9% (inactive) | 22.6 | – | –
87 | CNC(=O)c1oc(-c2ccc(Cl)cc2)nc1C | – | – | 2.59 µM (active) | –
88 | C/C(=N/N=C1/NC(=O)CC(C(=O)Nc2ccccc2)S1)c1cccs1 (centres undefined) | 0.841% (inactive) | 1.13 | – | –
89 | CCCCCCCCOC(=O)C[N+](C)(C)C/C=C(/C)Cl | 9.71% (inactive) | 5.17 | – | –
90 | CCCN1CCc2c(sc(NC(=O)c3ccc(S(=O)(=O)N(C)c4ccccc4)cc3)c2C(N)=O)C1 | – | -20.7 | 13 µM (active) | –
91 | Brc1cccc(-c2nnc(-c3ccccc3)o2)c1 | 2.23% (inactive) | 1.68 | – | –
92 | CC(=O)c1sc(Nc2ccc(C)cc2)nc1C | 3.82% (inactive) | 7.99 | – | –
93 | OCCNCc1cc(Br)ccc1OCc1ccc(F)cc1 | -27.1% (inactive) | -0.637 | – | –
